The whole screen tested about 1,600 compounds, of which about 55 (3%) were called active. Inconclusive results (about 10%) are left out. The call rests on the fitted dose curve; in most records, active means well fitted inhibition curve with a large enough effect; inconclusive means small, poorly fitted or top-dose-only effect; inactive means no such curve, though single readings can be large or run the other way. The list is a sample of the results.
Potency means the concentration at half of the fitted maximal effect.

The nature of this experiment: qHTS for Inhibitors of TGF-b: Hit Validation in HepG2 Cells using COP promoter. Further: nearly all actives have a fitted effect of over 70% in size. Conditions: HepG2 COP-GFP TGF-b reporter, GFP fluorescence, 18 h, cells stimulated by added recombinant TGF-beta; series mostly up to 46.1 µM; activity, negative = inhibition: at the top concentration. The source says: TGF-b is a main component in the TGF-b signaling pathway which plays diverse roles in cellular and development pathways. TGF-b is the mediated by the transcription factors Smads. Although the Smad-dependent pathway is the primary canonical TGF-b signaling node, TGF-b1 can also activate alternative signaling pathways, including those involving MAPK (ERK, JNK and p38). This interaction may mediate or enhance Smad-dependent responses, or can exert Smad-independent effects. The complexity of this signaling cascade allows the TGF-b superfamily to perform unique, overlapping or redundant functions. We believe that targeting the TGF-beta pathway at the Smad-transcription factor level may eliminate the consequences of disrupting the entire pathway and offer specificity without affecting other signaling pathways. Smad3 is the primary transducer of TGF-b's signals and Smad3 regulates many functions attributed to TGF-b signaling. We hypothesize that Smad3 inhibitors will selectively eliminate Smad3-specific TGF-beta signals without undesired off-target effects. We aim to identify Smad3-small molecule antagonists using a quantitative high throughput screening (qHTS) approach. A high-throughput assay was developed to screen the NIH Molecular Libraries Small Molecule Repository (MLSMR). This is a cell based assay, where TGF-b is tagged with GFP. This assays tests the hits identified from the primary screen in HepG2 cells, but using a cop promoter rather than a caga promoter. True actives from the primary screen will also be active in this assay. NIH Chemical Genomics Center [NCGC] NIH Molecular Libraries Probe Centers Network [MLPCN] MLPCN Grant: MH087449 Assay Submitter (PI): Sushil Rane, National Institute of Diabetes and Kidney Diseases
Suspensions of trypsinized HEPG2 COP-GFP cells were dispensed into white, tissue culture-treated, solid 1536-well plates at 5uL/well (1000 cells/well final concentration) in DMEM medium supplemented with 1% FBS. Plates were incubated at 37 degrees C for 2 hours, after which 23 nL of compounds or DMSO were delivered to each well using a pin tool. One uL of recombinant TGF-beta in DMEM (1% FBS) was then dispensed (500 pg/mL final concentration), and plates were incubated at 37 degrees C for 18 hours. The plates were measured on an Acumen eX3 Explorer plate reader for GFP fluorescence (ex488/em500-530). GFP values were calculated by determining the mean GFP fluorescence of individual cells, and compiling these values for each well to determine a total well GFP signal. The %Activity was determined from the corrected fluorescence values. A titration of the known TGF-B inhibitor SB431542 was included to monitor plate performance, while unstimulated HEPG2 (-TGF-B) control wells were used to normalize %Activity of identified inhibitors; unstimulated wells corresponded to 100%Activity (full inhibition), while stimulated cell controls (+DMSO) were used to normalize 0%Activity (no inhibition). Concentration-response curves were fitted to the signals arising from the resulting fluorescence. The concentration-effect curves were then classified based on curve quality (r2), response magnitude and degree of measured activity, and compounds were subsequently categorized based on their curve class.
In general terms: In qHTS, concentration-response curves come from the screen itself.
`O=C(NC1=CC(=O)c2ccccc2C1=O)c1ccccc1`: the Potency was 16.4 µM (active). Take `c1ccc2cc3c(NCCN4CCOCC4)ccnc3cc2c1`: the “activity, negative = inhibition” value was 28.4% (inactive).

For the molecule `COc1cc(NC(=O)COC(=O)c2ccc([N+](=O)[O-])s2)cc(OC)c1OC`, the “activity, negative = inhibition” value is 5.21% (inactive). Take `COc1cccc(CNc2nc(NCc3ccccc3OC)nc3ccsc23)c1`: the “activity, negative = inhibition” value was 13.8% (inactive).

As to `Cc1ccc(C)c(S(=O)(=O)N2CCN(CC(=O)Nc3ccc([N+](=O)[O-])cc3)CC2)c1`, the “activity, negative = inhibition” value is 15.9% (inactive).

Consider `COc1ccc(C)cc1S(=O)(=O)N1CCN(S(=O)(=O)c2cc(C(=O)O)ccc2C)CC1`, for which the “activity, negative = inhibition” value is -3.02% (inactive). Consider `O=C(Nc1ccc(C2CC2(Cl)Cl)cc1)c1cccc([N+](=O)[O-])c1` (stereo not given), for which the “activity, negative = inhibition” value was 18.1% (inactive). On the same count and under the same terms, for `COc1cc(/C=C2\Oc3ccc(C#Cc4ccc(O)cc4)cc3C2=O)cc(OC)c1` the value was 0.311% (inactive); for `Clc1cccc(Cc2c(-c3cccc(Cl)c3)nc3ccc(Cl)cn23)c1`, 18.8% (inactive). Same read-out and setting: next, `Cc1cccc(-c2nc(Nc3ccc(O)cc3)c3ccccc3n2)c1`: 75.3% (inactive); `COc1ccc(C(=O)c2c3ccc([N+](=O)[O-])cc3[n+]([O-])n2CCCN)cc1`: 91% (inactive); `COc1cncc(-c2cnc3sc(NCCc4ccccn4)nn23)c1`: 21.5% (inactive). On the same count and under the same terms, next, `Cc1oc2c(F)c(F)c(F)c(F)c2c1S(=O)(=O)Nc1cccc(C(F)(F)F)c1`: 54.8% (inactive).

In the case of `CC(=O)c1cccc(-c2cnc3c(NC=O)cc(-c4ccc(N(C)C)cc4)cn23)c1`, the “activity, negative = inhibition” value was 0.802% (inactive). Consider `CC1CCc2c(nc3ncnn3c2Nc2ccc(OC(F)(F)F)cc2)C1` (stereo not given), for which the “activity, negative = inhibition” value is 2.87% (inactive).

In the case of `CCCOc1ccccc1C1CC(=O)Nc2cc3c(cc21)OCO3` (stereo not given), the “activity, negative = inhibition” value was 1.95% (inactive). On to `COC(=O)COc1cccc2c(=O)n(CC(=O)NCc3ccccc3)ccc12`, for which the “activity, negative = inhibition” value was 5.12% (inactive). Turning to `COc1ccc(-c2csc(NC3OC(=O)c4ccccc43)n2)cc1` (stereo not given), the “activity, negative = inhibition” value was 69.1% (inactive). As to `O=C(Nc1ccc(Cl)cc1)Nc1nnc(/C=C/c2ccccc2)s1`, the “activity, negative = inhibition” value was -2.14% (inactive). The same measure, in the same setting: for `OCC1OC(n2cnc3c(N4CCCC4)ncnc32)C(O)C1O` (stereo not given) the value was 29.2% (inactive). Same read-out and setting: for `COc1ccc(CNC(=O)C[C@H]2C[C@H](C(=O)N3CCOCC3)[C@@]3(CCC4CCCC4)c4[nH]c5ccc(Cl)cc5c4CCN3C2=O)cc1OC` the value was 53.4% (inactive); for `COc1ccc(-c2onc(C)c2-c2ccc3c(c2)OCCO3)c(O)c1`, 42.4% (inactive); for `Cc1ccc(S(=O)(=O)Nc2nc3ccccc3nc2N2CCc3ccccc3C2)cc1`, 0.702% (inactive). Same read-out and setting: next, `Clc1ccc(Nc2nc(-c3cccs3)cs2)nc1`: 18.4% (inactive); `COc1cccc2sc(N(CCCN(C)C)C(=O)CCS(=O)(=O)c3ccccc3)nc12`: -68.6% (inactive); `Cc1cc(C)cc(N(CC(=O)N2CC=C(c3ccccc3)CC2)S(=O)(=O)c2c(C)noc2C)c1`: 1.43% (inactive).

Consider `CC(=O)c1ccc(-c2cnc3c(NC=O)cc(-c4cccc(NS(C)(=O)=O)c4)cn23)cc1`, for which the “activity, negative = inhibition” value was 35.4% (inactive). For `CN(C)CCNC(=O)c1ccc(Cl)c2cc3ccccc3nc12`, the “activity, negative = inhibition” value is -6.16% (inactive). Same read-out and setting: for `COc1ccccc1CSc1ncc(-c2ccc([N+](=O)[O-])cc2)[nH]1` the value was 54.3% (inactive); for `CN(C)c1nc(=Nc2cccc(Cl)c2)ss1`, 14.4% (inactive). Same read-out and setting: next, `COc1c(C(C)C)oc2cc3oc(=O)ccc3cc12`: 67.8% (inactive); `COc1cc(CC(=O)Nc2nc(-c3ccc(F)c(F)c3)cs2)cc(OC)c1OC`: 25% (inactive). Turning to `CN(c1ccccc1)S(=O)(=O)c1ccc(C(=O)N2CCN(c3ccccc3Cl)CC2)cc1`, the “activity, negative = inhibition” value was 14.1% (inactive). Still for that read-out and setting: next, `Brc1ccc2nc(-c3ccccc3)c(Cc3ccccc3)n2c1`: 17.5% (inactive); `CCOc1ccc(NS(=O)(=O)c2ccc(C(=O)NC3CCN(Cc4ccccc4)CC3)cc2)cc1`: 61.9% (inactive); `Clc1ccc2c(c1)C1=C(C(c3ccncc3)O2)C(c2ccc(Br)cc2)n2ncnc2N1` (stereo not given): 13% (inactive). Still for that read-out and setting: for `Cc1ccnc(NC(=O)C2CCN(S(=O)(=O)c3c(C)c(C)cc(C)c3C)CC2)c1` the value was 28.3% (inactive); for `Oc1c(CN2CCN(c3ccc(F)cc3)CC2)cc(Cl)c2cccnc12`, 14% (inactive). In the case of `c1ccc(-c2cn3c(n2)CCc2ccc4cccnc4c2-3)cc1`, the “activity, negative = inhibition” value was 17.3% (inactive). For the molecule `Cn1c(=O)n(C)c2cc(S(=O)(=O)N3CCCc4ccccc43)ccc21`, the “activity, negative = inhibition” value is 19% (inactive).

Take `COc1cc(NC(=O)c2ccccc2NS(=O)(=O)c2ccc(Cl)s2)cc(OC)c1`: the “activity, negative = inhibition” value was 59.7% (inactive). As to `CCN(CC)C(=O)C1=C(C)N(Cc2ccc(C(C)(C)C)cc2)C(=O)C(CC(=O)NCc2cccc3ccccc23)C1` (stereo not given), the “activity, negative = inhibition” value is 48.3% (inactive). Regarding `CCCOc1ccc(F)cc1-c1cc(C(=O)Nc2ccc(F)c(Cl)c2)[nH]n1`, the “activity, negative = inhibition” value is 52.1% (inactive). For the molecule `CCCc1cc(-c2n[nH]c(=S)n2CC)c2ccccc2n1`, the “activity, negative = inhibition” value was 3.17% (inactive). Still for that read-out and setting: next, `Cc1nc(/N=C(\N)NC(=O)NC2CCCCC2)nc2ccccc12`: 87% (inactive); `CN(C)c1nc(N)nc(CSc2nnnn2-c2cccc3ccccc23)n1`: 47.2% (inactive). Take `CN(C(=O)c1cccc(NC(=O)Cc2cccc([N+](=O)[O-])c2)c1)C1CCCCC1`: the “activity, negative = inhibition” value is 13.5% (inactive).

On to `CCC(C)N1C(=O)S/C(=C/c2ccc(Sc3nc4ccccc4[nH]3)o2)C1=O` (stereo not given), for which the “activity, negative = inhibition” value is 34.9% (inactive). Consider `S=C(NCC1COc2ccccc2O1)Nc1ccc(Br)cc1` (stereo not given), for which the “activity, negative = inhibition” value is 30.5% (inactive). With `Fc1cc(F)c2nc(Nc3nc4c(F)cccc4s3)sc2c1`, the “activity, negative = inhibition” value was -4.89% (inactive). For the molecule `Cc1ccc(CN2CC(N3CCC(Cc4ccccc4)CC3)CS2(=O)=O)cc1` (stereo not given), the “activity, negative = inhibition” value is 2.5% (inactive). In the case of `O=c1[nH]c(CCl)nc2cc(-c3ccc(Cl)cc3)sc12`, the “activity, negative = inhibition” value is 20.5% (inactive). For the molecule `O=C(Nc1ccc(Br)cn1)c1ccc([N+](=O)[O-])o1`, the “activity, negative = inhibition” value was 27% (inactive). Still for that read-out and setting: for `CCOC(=O)C1=C(N)N(c2ccc(C)cc2)C2=C(C(=O)CCC2)C1c1cccs1` (stereo not given) the value was 22.7% (inactive); for `COc1ccc(CC(=O)Nc2ccccc2NC(=O)c2ccco2)cc1OC`, 5.51% (inactive).

Turning to `CCOc1ccc(CCN2C(=S)N([C@@H](CC(C)C)CN3CCC[C@@H]3CN3C(=S)NC[C@@H]3Cc3ccc(O)cc3)C[C@@H]2CC(C)C)cc1`, the “activity, negative = inhibition” value was 25.5% (inactive).

Take `Cc1ccc(S(=O)(=O)Nc2ccc3c(c2)C(=O)N([C@H](C)CO)C[C@@H](C)[C@@H](CN(C)C(=O)Nc2cccc4ccccc24)O3)cc1`: the “activity, negative = inhibition” value is -0.193% (inactive).

On to `O=C(CCC(=O)N1CCN(S(=O)(=O)c2ccc(Cl)cc2)CC1)NCc1cccc(C(F)(F)F)c1`, for which the “activity, negative = inhibition” value is 25.9% (inactive). In the case of `O=[N+]([O-])c1ccccc1S(=O)(=O)Nc1cccc2cccnc12`, the “activity, negative = inhibition” value was 35.7% (inactive). On the same count and under the same terms, next, `O=C(/C(=C/c1cccc(Cl)c1)c1nc2ccccc2[nH]1)c1ccccc1`: 45.1% (inactive); `COC(=O)N/N=C/c1cn(CCCOc2ccc(C)cc2)c2ccccc12`: 47.4% (inactive).

As to `Cc1ccc(-c2nc3ccc(Br)cn3c2Cc2ccccc2C(F)(F)F)cc1`, the “activity, negative = inhibition” value is 19.4% (inactive). For `FC(F)(F)c1ccccc1Cc1c(-c2ccccc2)nc2c3ccccc3ccn12`, the “activity, negative = inhibition” value was 10.2% (inactive). As to `O=C(Nc1nnc(S(=O)(=O)N2CCCCCC2)s1)c1cccc(Br)c1`, the “activity, negative = inhibition” value is 34.1% (inactive). Consider `COc1ccc2nc(N3CCN(C(=O)c4ccc([N+](=O)[O-])o4)CC3)sc2c1`, for which the “activity, negative = inhibition” value was -6.27% (inactive). Still for that read-out and setting: next, `OCCCNc1nccc(-c2cc(Nc3cccc(Cl)c3)ncn2)n1`: 22% (inactive).

Turning to `CC(=NNC(=S)N1CCCCCC1)c1ccccn1`, the “activity, negative = inhibition” value is 14.9% (inactive). Same read-out and setting: next, `Cc1cccc(NS(=O)(=O)c2ccc(-c3cnc(C4CC4)o3)cc2)c1`: 55.2% (inactive).

Regarding `Cc1nn(-c2ccccc2)c(C)c1/C=N/NC(=O)CSc1nc2ccccc2c(=O)n1-c1ccccc1`, the “activity, negative = inhibition” value was -7.84% (inactive). The same measure, in the same setting: next, `CN(C)C(=O)c1cccc(-c2cnc3sc(NCc4ccc5c(c4)OCO5)nn23)c1`: 14.9% (inactive).

Source of the values: PubChem BioAssay AID720537 (National Center for Advancing Translational Sciences (NCATS), 2013).
